Assay results reported in the supplement of paper PMC11732987, “Enantioselective OTUD7B fragment discovery through chemoproteomics screening and high-throughput optimisation” (Communications Chemistry, 2025).

How the values were obtained:
Experiment in all cases: log2 ratio of Biotin-Ahx-Ub-VS probe labelling (fragment/DMSO); higher = less target engagement (more negative = stronger competition), active = hit call of the paper (q ≤ 0.05, log2 ratio ≤ -1)
Conditions in all cases: compound concentration: 200 uM; treatment time: 3 h
ALG13 = biological target: T1, ALG13 (UniProt Q9NP73)
T1 sequence (whole entry): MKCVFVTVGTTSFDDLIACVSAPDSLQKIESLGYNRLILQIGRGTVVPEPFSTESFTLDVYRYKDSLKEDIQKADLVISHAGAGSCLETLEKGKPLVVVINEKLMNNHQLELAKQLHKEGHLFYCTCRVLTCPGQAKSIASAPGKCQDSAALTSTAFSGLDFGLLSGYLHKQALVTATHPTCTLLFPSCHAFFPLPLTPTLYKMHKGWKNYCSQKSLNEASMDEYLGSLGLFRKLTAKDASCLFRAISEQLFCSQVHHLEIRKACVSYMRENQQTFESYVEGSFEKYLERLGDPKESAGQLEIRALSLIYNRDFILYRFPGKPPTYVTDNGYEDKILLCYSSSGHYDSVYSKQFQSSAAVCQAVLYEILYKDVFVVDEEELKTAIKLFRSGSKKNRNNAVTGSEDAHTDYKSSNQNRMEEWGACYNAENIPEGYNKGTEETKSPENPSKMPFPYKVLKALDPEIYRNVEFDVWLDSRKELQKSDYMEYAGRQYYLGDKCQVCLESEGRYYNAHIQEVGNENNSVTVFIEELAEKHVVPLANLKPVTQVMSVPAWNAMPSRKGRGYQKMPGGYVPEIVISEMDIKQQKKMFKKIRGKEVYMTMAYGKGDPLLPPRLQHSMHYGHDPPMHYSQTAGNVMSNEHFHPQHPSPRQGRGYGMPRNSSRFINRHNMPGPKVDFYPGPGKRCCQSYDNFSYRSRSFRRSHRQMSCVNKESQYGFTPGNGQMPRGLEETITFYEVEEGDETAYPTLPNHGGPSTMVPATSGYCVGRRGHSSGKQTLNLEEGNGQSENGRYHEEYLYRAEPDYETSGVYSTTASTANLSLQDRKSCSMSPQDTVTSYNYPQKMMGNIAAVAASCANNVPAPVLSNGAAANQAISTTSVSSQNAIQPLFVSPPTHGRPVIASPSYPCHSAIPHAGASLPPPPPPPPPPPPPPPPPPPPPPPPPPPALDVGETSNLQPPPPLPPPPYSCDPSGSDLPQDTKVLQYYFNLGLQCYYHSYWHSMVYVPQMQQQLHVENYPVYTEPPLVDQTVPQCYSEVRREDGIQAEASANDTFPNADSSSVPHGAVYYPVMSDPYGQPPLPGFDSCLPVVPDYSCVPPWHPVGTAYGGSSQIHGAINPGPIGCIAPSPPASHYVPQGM
How it was run: (§1)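 Triplicate samples of HEK293T lysate, 495 µg each, received fragment at 200 µM or vehicle for 3 h, followed by Biotin-Ahx-Ub-VS (0.5 µM final) for 1 h. After NeutrAvidin enrichment of labelled DUBs and LysC/trypsin digestion, peptides were run by diaPASEF LC-MS/MS. The values are average log2 fragment/vehicle ratios from global-median-normalised Spectronaut label-free quantities, tested by unpaired t-test on proteins having ≥2 unique peptides.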

ATXN3 = ATXN3 (UniProt P54252)
Chain of ATXN3 (P54252 whole entry): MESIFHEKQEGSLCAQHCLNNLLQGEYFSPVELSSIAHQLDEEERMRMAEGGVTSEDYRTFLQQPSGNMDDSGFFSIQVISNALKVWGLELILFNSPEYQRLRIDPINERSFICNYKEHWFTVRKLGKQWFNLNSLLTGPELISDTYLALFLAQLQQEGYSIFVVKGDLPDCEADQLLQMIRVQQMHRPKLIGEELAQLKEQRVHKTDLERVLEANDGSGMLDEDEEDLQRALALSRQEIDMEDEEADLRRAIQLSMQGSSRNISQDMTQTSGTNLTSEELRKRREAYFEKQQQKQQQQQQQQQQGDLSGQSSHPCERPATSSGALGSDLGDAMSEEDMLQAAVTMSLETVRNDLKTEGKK
How it was run: as §1

BAP1 = biological target: T2, BAP1 (UniProt Q92560)
T2 sequence (whole entry): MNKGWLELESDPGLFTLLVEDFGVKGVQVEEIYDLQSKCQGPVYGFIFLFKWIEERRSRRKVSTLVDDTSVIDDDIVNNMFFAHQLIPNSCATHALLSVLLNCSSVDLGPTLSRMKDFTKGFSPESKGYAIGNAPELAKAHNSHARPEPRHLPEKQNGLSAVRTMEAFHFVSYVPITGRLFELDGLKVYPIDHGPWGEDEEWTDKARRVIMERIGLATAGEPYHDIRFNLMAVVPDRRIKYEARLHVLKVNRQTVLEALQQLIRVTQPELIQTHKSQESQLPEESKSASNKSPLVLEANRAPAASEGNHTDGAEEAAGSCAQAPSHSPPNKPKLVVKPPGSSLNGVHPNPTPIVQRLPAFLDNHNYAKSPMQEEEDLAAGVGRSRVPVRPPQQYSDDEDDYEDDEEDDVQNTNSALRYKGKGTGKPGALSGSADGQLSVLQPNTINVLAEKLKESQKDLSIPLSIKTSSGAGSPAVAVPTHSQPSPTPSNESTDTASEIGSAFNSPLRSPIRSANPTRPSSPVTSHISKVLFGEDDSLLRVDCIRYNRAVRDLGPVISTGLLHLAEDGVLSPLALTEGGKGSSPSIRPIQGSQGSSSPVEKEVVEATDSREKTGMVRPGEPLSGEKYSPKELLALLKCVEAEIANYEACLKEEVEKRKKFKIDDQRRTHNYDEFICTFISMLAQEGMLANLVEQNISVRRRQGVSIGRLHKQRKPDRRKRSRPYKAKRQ
How it was run: as §1

EIF3F = EIF3F (UniProt O00303)
Chain of EIF3F (O00303 whole entry): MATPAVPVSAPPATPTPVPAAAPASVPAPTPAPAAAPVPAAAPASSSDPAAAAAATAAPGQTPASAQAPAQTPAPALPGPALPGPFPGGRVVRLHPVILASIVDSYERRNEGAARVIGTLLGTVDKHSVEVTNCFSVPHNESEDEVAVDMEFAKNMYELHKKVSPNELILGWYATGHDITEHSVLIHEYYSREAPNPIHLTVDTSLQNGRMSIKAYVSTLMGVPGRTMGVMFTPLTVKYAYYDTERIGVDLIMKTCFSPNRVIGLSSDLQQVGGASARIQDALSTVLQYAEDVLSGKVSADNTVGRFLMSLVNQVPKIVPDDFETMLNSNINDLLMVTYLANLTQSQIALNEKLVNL
How it was run: as §1

EIF3H = EIF3H (UniProt O15372)
Chain of EIF3H (O15372 whole entry): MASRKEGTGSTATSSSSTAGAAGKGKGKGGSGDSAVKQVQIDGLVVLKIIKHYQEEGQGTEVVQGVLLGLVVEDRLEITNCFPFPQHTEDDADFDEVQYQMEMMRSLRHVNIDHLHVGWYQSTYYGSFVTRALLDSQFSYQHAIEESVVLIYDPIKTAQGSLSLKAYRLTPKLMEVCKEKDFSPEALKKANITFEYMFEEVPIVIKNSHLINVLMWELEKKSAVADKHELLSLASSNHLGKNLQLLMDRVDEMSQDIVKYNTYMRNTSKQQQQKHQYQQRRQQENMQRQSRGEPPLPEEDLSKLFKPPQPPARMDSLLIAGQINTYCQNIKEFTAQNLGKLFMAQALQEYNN
How it was run: as §1

FAM105A = biological target: T3, FAM105A (UniProt Q9NUU6)
T3 sequence (whole entry): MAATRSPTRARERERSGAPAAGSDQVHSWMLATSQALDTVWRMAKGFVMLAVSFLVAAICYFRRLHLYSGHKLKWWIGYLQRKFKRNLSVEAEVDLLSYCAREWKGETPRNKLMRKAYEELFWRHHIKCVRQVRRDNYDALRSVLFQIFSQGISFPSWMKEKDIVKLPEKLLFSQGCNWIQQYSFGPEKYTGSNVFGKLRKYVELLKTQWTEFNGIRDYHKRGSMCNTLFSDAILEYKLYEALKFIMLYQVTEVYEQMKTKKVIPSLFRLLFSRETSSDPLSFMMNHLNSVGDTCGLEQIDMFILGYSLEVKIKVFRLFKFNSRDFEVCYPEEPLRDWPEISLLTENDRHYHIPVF
How it was run: as §1

OTUB1 = OTUB1 (UniProt Q96FW1)
Chain of OTUB1 (Q96FW1 whole entry): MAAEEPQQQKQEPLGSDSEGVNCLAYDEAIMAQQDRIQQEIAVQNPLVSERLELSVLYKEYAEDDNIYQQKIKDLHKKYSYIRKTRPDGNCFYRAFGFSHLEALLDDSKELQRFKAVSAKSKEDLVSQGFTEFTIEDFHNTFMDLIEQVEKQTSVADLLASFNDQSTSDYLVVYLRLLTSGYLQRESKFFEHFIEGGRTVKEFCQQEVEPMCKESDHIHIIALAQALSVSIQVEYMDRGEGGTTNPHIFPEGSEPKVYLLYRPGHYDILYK
How it was run: as §1

OTUD4 = biological target: T4, OTUD4 (UniProt Q01804)
T4 sequence (whole entry): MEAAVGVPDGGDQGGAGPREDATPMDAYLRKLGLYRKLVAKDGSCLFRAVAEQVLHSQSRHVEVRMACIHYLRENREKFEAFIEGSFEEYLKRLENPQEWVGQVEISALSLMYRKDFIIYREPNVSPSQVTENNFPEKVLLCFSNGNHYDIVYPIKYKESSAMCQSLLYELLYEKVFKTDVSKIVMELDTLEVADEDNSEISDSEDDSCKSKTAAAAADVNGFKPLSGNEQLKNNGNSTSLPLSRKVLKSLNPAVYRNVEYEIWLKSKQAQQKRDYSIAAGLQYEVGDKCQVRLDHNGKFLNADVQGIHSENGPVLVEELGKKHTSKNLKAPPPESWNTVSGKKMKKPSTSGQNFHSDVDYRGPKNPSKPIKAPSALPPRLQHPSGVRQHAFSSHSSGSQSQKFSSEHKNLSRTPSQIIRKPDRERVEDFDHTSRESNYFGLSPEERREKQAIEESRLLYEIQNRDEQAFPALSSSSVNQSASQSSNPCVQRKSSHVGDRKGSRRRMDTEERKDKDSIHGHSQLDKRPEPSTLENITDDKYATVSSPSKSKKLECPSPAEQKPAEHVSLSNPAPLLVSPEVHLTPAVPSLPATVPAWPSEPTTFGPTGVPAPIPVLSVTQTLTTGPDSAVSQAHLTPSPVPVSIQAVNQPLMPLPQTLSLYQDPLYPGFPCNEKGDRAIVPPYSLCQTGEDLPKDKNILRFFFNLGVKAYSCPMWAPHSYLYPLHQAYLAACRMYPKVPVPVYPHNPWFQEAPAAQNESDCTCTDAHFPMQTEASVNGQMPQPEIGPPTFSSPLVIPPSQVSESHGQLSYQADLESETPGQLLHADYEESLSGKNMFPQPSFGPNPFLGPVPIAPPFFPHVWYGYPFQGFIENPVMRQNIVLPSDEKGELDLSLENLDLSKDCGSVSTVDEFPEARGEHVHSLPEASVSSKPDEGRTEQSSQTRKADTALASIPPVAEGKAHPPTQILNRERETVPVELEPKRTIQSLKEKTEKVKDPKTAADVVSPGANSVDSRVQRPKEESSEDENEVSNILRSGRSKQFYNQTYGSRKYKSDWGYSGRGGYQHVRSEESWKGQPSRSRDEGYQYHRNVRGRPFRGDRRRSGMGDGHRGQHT
How it was run: as §1

OTUD5 = biological target: T5, OTUD5 (UniProt Q96G74)
T5 sequence (whole entry): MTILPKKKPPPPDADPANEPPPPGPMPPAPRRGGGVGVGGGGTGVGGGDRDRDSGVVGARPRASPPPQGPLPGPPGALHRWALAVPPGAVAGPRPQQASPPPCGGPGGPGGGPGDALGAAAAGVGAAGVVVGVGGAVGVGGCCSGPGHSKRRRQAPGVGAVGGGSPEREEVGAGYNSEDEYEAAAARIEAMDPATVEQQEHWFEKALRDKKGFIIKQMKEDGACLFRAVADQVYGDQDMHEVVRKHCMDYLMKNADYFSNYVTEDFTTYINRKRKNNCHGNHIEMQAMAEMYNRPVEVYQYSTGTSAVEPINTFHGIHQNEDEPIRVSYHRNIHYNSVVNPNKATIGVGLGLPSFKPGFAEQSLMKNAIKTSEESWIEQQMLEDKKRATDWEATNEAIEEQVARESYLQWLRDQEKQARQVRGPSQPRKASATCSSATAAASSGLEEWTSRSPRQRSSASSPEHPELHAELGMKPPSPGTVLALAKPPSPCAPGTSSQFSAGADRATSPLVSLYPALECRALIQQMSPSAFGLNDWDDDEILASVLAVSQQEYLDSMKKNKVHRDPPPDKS
How it was run: as §1

Measured: log2 ratio of Biotin-Ahx-Ub-VS probe labelling

O=C(CCl)NC1CCCCNC1=O (centres undefined)
inactive: ALG13 -0.0613 | ATXN3 -0.417 | BAP1 -0.683 | EIF3F -0.598 | EIF3H 0.103 | FAM105A 0.229 | OTUB1 -0.231 | OTUD4 -0.342 | OTUD5 -0.397
